Pf growth 48h: Primary qHTS for delayed death inhibitors of the malarial parasite plastid, 48 hour incubation; P. falciparum luciferase growth in erythrocytes, 48 h; Potency, µM (series often up to 28.7 µM), usual class: inhibitors; 310,000 tested, 5.9% active; AID 504832, 2011
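A one-generation exposure of luciferase-tagged malaria parasites in RPMI 1640/Albumax erythrocyte culture, 37 C and 5% CO2. Inhibition is inferred from decreased luminescence after adding detection reagent.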
Shiga toxin inh: A qHTS for Small Molecule Inhibitors of Shiga Toxin; inhibition, % at 38.7 µM; Vero cells, Shiga toxin protein synthesis inhibition reporter; 290,000 tested, 9.2% active; in the data active = inhibition mostly above about 28%, no sharp cut-off; inactive = mostly below about 43%
CHX counter: Cycloheximide Counterscreen for Small Molecule Inhibitors of Shiga Toxin; cell reporter, cycloheximide protein synthesis inhibition counterscreen; max response, %; 300,000 tested, 12% active; AID 2314, 2010; in the data active = max response mostly above about 13%, no sharp cut-off; inactive = mostly below about 14%; also: read at 38.3 µM for the half of the compounds with a filed dose
Pf growth 96h: Primary qHTS for delayed death inhibitors of the malarial parasite plastid, 96 hour incubation; AID 504834, 2011; 320,000 tested, 6.9% active; Potency, µM (titrated, usually from 28.7 µM), actives largely listed as inhibitors; P. falciparum luciferase reporter growth, 96 h
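Erythrocytes infected with luciferase-expressing P. falciparum were dispensed at 2% hematocrit and 0.05% parasitemia (final), then incubated with compounds 96 hours at 37 C in 5% CO2. Luminescence after detection reagent addition reported growth.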
NS1 function inh: qHTS Assay for Inhibitors of Influenza NS1 Protein Function | AID 2326, 2010 | 270,000 tested, 0.4% active | Potency, µM (doses to about 46.1 µM); calls by dose curve; also: actives are rising curves; nearly all actives have a fitted effect of over 50% in size
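Compounds were scored for reversing the slow growth caused by influenza A NS1 in S. cerevisiae, measured by optical density at 600 nm. Assay medium contained 2% galactose at pH 6.0; NS1-free yeast of the same strain were the positive control.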
Of the large screens only hits and unclear results are named; the others gave an inactive call. Only some compounds are listed: those with a hit (about 21% of all), similar ones and a draw of the others. Unless noted, calls follow the shape of the dose curve; as a rule, active = well fitted inhibition curve with a large enough effect; inconclusive = small, poorly fitted or top-dose-only effect, or another doubt; inactive = no such curve, though single readings can be large or run the other way.

CCOC(=O)CC(C)(C)/C(C)=N/Nc1ccc([N+](=O)[O-])cc1[N+](=O)[O-]	none
CCOc1ccccc1N(CC(=O)NCCSc1ccccn1)S(=O)(=O)c1ccccc1	Pf growth 48h 15µM, Pf growth 96h inconclusive
CC(C)(C)OC(=O)N1CCC[C@H]1c1nnc(SCc2ccc(Cl)cc2)o1	none
COc1ccc(Br)cc1S(=O)(=O)N1CCCC1	Shiga toxin inh 54, CHX counter 30, Pf growth 96h inconclusive
CCOc1ccc(/C=N/Nc2ccccc2)cc1	Shiga toxin inh 47, CHX counter 27
Cc1c(C(=O)NN2CCOCC2)oc2c1ccc1ccccc12	none (no result: NS1 function inh)
FC(F)(F)c1ccc(-n2cnc3ccccc32)nc1	Shiga toxin inh 46, CHX counter 33
Cc1cn(-c2ccc(Br)cc2)[nH]c1=O	Shiga toxin inh 64, CHX counter 39 (no result: Pf growth 96h)
Cc1ccc(NS(=O)(=O)c2ccc(-c3coc(C)n3)cc2)c(Br)c1	Pf growth 96h inconclusive, NS1 function inh inconclusive
CCCCCCCCCCOC(=O)NC1CCS(=O)(=O)C1 (stereo not drawn)	none (no result: NS1 function inh)
Cc1ccc(C(=O)Nc2ccc(Br)cc2)cc1S(=O)(=O)Nc1ccccn1	none
Cc1c(C(=O)NCc2n[nH]c(=S)n2-c2ccc(F)cc2)cccc1[N+](=O)[O-]	none (no result: NS1 function inh)
Cc1ccc(C2SCC(=O)N2Cc2ccccc2)cc1 (stereo not drawn)	Pf growth 96h 13µM
CCOc1cc(CNc2ccc(N3CCCCC3)cc2)cc(Br)c1OCC(=O)NC(C)(C)C	Pf growth 48h inconclusive, CHX counter 14, Pf growth 96h 13µM
O=S1(=O)NC(=NCCc2ccccn2)c2ccccc21	none (no result: NS1 function inh)
CCOc1ccc(/C=N/NC2=NCCCCC2)cc1	Shiga toxin inh 27, CHX counter 19 (no result: NS1 function inh)
CN(C)[C@@H]1C(=O)C(C(N)=O)=C(O)[C@@]2(O)C(=O)C3=C(O)c4c(O)cccc4[C@@](C)(O)C3C[C@@H]12 (stereo partly drawn)	Pf growth 48h 7.38µM, Pf growth 96h 2.08µM (no result: Shiga toxin inh, CHX counter, NS1 function inh)
COc1ccc(OC)c(NC(=O)C2CCCCC2)c1	none
COc1ccccc1NC(=S)NNC(=O)c1nn(C)c(C)c1Br	Shiga toxin inh 109, CHX counter 52
CC(=O)N(C)c1ccc(N=NC2C(=O)N(C(N)=S)N=C2C)cc1 (stereo not drawn)	none
CCOC(=O)C1CCC(CNCc2ccccc2C)CC1 (stereo not drawn)	none (no result: NS1 function inh)
COc1ccc2cc(CCNC(=O)c3cccs3)c(=O)[nH]c2c1	Pf growth 48h inconclusive, Shiga toxin inh 54.3, CHX counter 47.5
Cc1nnc(N/N=C/C(C)c2ccccc2)[nH]c1=O (stereo not drawn)	none
Cc1ccc(S(=O)(=O)c2cc3c(=O)n4ccccc4nc3n(C3CCCCC3)c2=N)cc1	Pf growth 96h inconclusive
O=C(NNC(=S)Nc1ccc(Cl)cc1Cl)c1cccnc1	Pf growth 96h inconclusive (no result: Shiga toxin inh, CHX counter, NS1 function inh)
CCOc1ccc(Nc2ncnc(N)n2)cc1	Shiga toxin inh 45 (no result: Pf growth 96h)
COC(=O)/C(C#N)=C/c1c(Oc2cccc(C)c2C)nc2ccccn2c1=O	none
CC1(C)Oc2ccc3ccc(=O)oc3c2[C@@H](O)[C@H]1O	none (no result: Shiga toxin inh, CHX counter, NS1 function inh)
Cc1cc(C(C)(C)C)ccc1OCCCCN1CCCC1	Pf growth 48h inconclusive, CHX counter 30
Cc1ccccc1CNC(=O)c1ccc2ccccc2n1	none
O=C(Cc1ccccc1)NCC(=O)N/N=C/c1ccc(Cl)cc1	none
CN(C)[C@@H]1C(=O)C(C(N)=O)=C(O)[C@@]2(O)C(=O)C3=C(O)c4c(O)ccc(Cl)c4[C@@](C)(O)[C@H]3C[C@@H]12	Pf growth 48h inconclusive
NC1=NC[C@H](c2ccccc2)N1CCc1cccc(F)c1	Pf growth 48h inconclusive, Pf growth 96h inconclusive
Cc1ccc(Cn2c(=N)n(CC(O)COc3ccccc3)c3ccccc32)cc1 (stereo not drawn)	Pf growth 96h 1.7µM (no result: Pf growth 48h)
CCCCNC(=O)NS(=O)(=O)c1ccc(CO)cc1	none (no result: Pf growth 48h, Pf growth 96h, NS1 function inh)
COc1ccccc1N1CCN(C(=O)c2cc3c(=O)n(C)c4ccccc4c3n2C)CC1	Pf growth 96h 7.4µM (no result: Pf growth 48h)
O=C(Cn1cc([N+](=O)[O-])cn1)Nc1ccccn1	Pf growth 96h inconclusive
CCc1nc(C)c(C(=O)N2CCCC(C(=O)Nc3cccc(-c4cccc(C)c4)c3)C2)o1 (stereo not drawn)	Shiga toxin inh 87, CHX counter 54
Cc1cccc2c1NC(=O)C21OCC(CO)([N+](=O)[O-])CO1 (stereo not drawn)	Pf growth 96h 2.6µM
CCOCCCNC(=O)c1cc(Nc2ccc(OC)cc2OC)nc2ccccc12	none
COc1ccccc1N1CCN(C(=O)c2ccc3[nH]c4c(c3c2)CCCC4)CC1	Pf growth 96h 12µM
Cn1nc(-c2ccc(Cl)cc2)nc2c(=O)n(C)c(=O)nc1-2	Pf growth 48h inconclusive, Shiga toxin inh 22, Pf growth 96h 0.93µM
CCOc1ccc(OCC)c(NC(=O)C2CCN(c3cnccn3)CC2)c1	Pf growth 48h inconclusive, Pf growth 96h inconclusive
CC(=O)Nc1c(N)[nH]c(=O)n(C)c1=O	none (no result: Pf growth 48h, Pf growth 96h, NS1 function inh)
O=C(CSc1nnnn1-c1cccc(O)c1)NC1CC1	Pf growth 96h inconclusive
COc1cccc(C(=O)C2CCCN(Cc3cccc(OCCO)c3)C2)c1 (stereo not drawn)	Pf growth 48h inconclusive, Pf growth 96h 4.65µM
O=C(c1ccc(Br)o1)N1CCN(Cc2ccccc2Cl)CC1	Pf growth 48h 12µM, Pf growth 96h inconclusive (no result: Shiga toxin inh)
On1nnc2ccc3ccccc3c21	none
CC1(C)NC(=O)N(CCCCOc2ccc3ccccc3c2Cl)C1=O	Shiga toxin inh 88, CHX counter 54, Pf growth 96h inconclusive (no result: Pf growth 48h)
CCC1C=CC=CC[C@H](C)[C@@H](O)[C@](C)(O)C(=O)[C@@H](C)[C@H](O)[C@@H](C)C(=O)[C@H](C)[C@@H](O)[C@H](C)C=CC(=O)OC2[C@@H](C)C(CC1)OC1(CC[C@@H](C)C(C[C@H](C)O)O1)[C@@H]2C (stereo partly drawn)	Pf growth 48h 0.13µM, Pf growth 96h 0.12µM (no result: Shiga toxin inh, CHX counter, NS1 function inh)
CN(C(=O)Nc1ccc(Cl)cc1Cl)C1CCCC1	Shiga toxin inh 44, CHX counter 18
CSCCC(NS(=O)(=O)c1ccccc1)C(=O)Nc1nccs1 (stereo not drawn)	none (no result: Shiga toxin inh, CHX counter, NS1 function inh)
O=c1cc(CNc2ccc(Br)cc2)nc2sccn12	Shiga toxin inh 56, CHX counter 28
CCOC(=O)[C@@H]1[C@H]2COc3ccc(Br)cc3[C@H]2N2C(=O)N(c3cccc(F)c3)C(=O)[C@]12C	Pf growth 48h inconclusive, Pf growth 96h 13µM

High-throughput results (PubChem BioAssay)
